Screens as filed in PubChem BioAssay.
This is a sample that favours compounds with a hit; in the whole collection about 4.6% have one here.
hcDAF-12 act: H. contortus DAF-12 activation, primary screen; HEK293 hcDAF-12 lit1-tk-luc reporter, luminescence; 0% DMSO, 100% Δ7-dafachronic acid; activation, % at 6.8 µM; 1.4% of 370,000 active; AID 652067;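 active = activation above the mean of all tested compounds plus 3 SD, cut at about 5.5% in these data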
DAX1 inh-1: NR0B1 (DAX1) inhibition | inhibition, % at 6.75 µM | P51843 | HEK293 Gal4-DAX1 luciferase reporter, luminescence | AID 504766 | 0.99% of 340,000 active;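 active = inhibition above the mean over all tested compounds plus 3 SD, cut at about 4.2% in these data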;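 also: inhibition shows as a rise in luminescence from relieved DAX1 repression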
Target sequence (P51843 207-470 limits assumed): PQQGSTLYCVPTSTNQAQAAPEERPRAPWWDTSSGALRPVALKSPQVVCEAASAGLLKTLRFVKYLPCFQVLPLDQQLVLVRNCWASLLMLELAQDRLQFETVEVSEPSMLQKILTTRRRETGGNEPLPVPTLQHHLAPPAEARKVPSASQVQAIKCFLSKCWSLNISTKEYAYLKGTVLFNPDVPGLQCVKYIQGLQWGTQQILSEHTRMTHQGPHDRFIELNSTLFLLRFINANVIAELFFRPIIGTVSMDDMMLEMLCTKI
DAX1 inh-2: DAX1 (NR0B1) inhibition, primary screen; 1.1% of 370,000 active; HEK293T StAR-luciferase reporter, SF-1/DAX-1 repression relief; inhibition, % at 6.8 µM; AID 652010;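 active = inhibition above the mean over all tested compounds plus 3 SD, cut at about 3.6% in these data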;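 also: higher inhibition means more luminescence from relief of DAX-1 repression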
hgDAF12 agonist: hgDAF-12 agonism, primary luciferase screen; AID 687014; activation, % at 6.8 µM; 1.8% of 370,000 active; HEK293 GAL4-hgDAF12 UAS-luciferase reporter, agonist luminescence; normalized to butyrate control;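 active = activation above a cutoff set at the mean of all screened compounds plus 3 SD, cut at about 10% in these data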
ssDAF-12 act: activators of S. stercoralis DAF-12 nuclear receptor. AID 652126. 1% of 370,000 active. HEK293 ssDAF-12/GRIP1 lit1-tk-luc reporter, luminescence; % of 3 µM dafachronic acid response. activation, % at 6.8 µM;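 active = activation above the mean over all tested compounds plus 3 SD, cut at about 0.9% in these data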
Wee1 stabilizer: inhibitors of human Wee1 degradation | P30291 | HeLa Luc-Wee1K328M stability, luciferase luminescence; 100% = proteasome inhibitor MG132 effect | reporter increase, % at 5 µM | 1.2% of 220,000 active | AID 1321;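 active = activation above the mean of all tested compounds plus 3 SD, set per screening run, cut at about 8.8% in these data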;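 also: cells exposed to compound for 20 h before luminescence read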
Each line names hits and unclear results; the compound was inactive in the other large screens.

c1ccc(CCc2nc3ccccc3[nH]2)cc1	hgDAF12 agonist 13.1
C[C@@H]1CN([C@@H](C)CO)S(=O)(=O)c2ccc(C#CC(C)(C)O)cc2O[C@H]1CN(C)C(=O)C1CCCCC1	none (no result: Wee1 stabilizer)
O=C(Nc1ccccc1)C1=C[C@H](c2ccccc2)C[C@H](OCCCCO)O1	hcDAF-12 act 5.7 (no result: Wee1 stabilizer)
CCCCc1ccc(NC(=O)C2CCCO2)cc1 (centres undefined)	hgDAF12 agonist 11
COC(=O)N(C)C[C@@H]1OCc2cnnn2CCCC(=O)N([C@H](C)CO)C[C@H]1C	none (no result: Wee1 stabilizer)
Cc1ccc(C)n1-c1nnc(N2CCC(C(=O)N3CCN(C)CC3)CC2)s1	none (no result: Wee1 stabilizer)
Cc1[nH]c2ccccc2c1C(=O)CSC(=S)N(C)C	Wee1 stabilizer 9.1
CC(Sc1nnc(COc2ccc3ccccc3c2)n1C)C(=O)O (centres undefined)	none
O=C(NCCc1ccccc1)c1ccccc1NC(=O)C1CCCO1 (centres undefined)	hcDAF-12 act 5.6, DAX1 inh-2 4.3, hgDAF12 agonist 11
CC(=O)N/C(=C\c1ccccc1)C(=O)OCC(=O)c1ccccc1	none (no result: Wee1 stabilizer)
O=C1C(=O)N(CCN2CCOCC2)C(c2ccccc2)/C1=C(\O)c1ccc2c(c1)OCCO2 (centres undefined)	DAX1 inh-2 4.0 (no result: Wee1 stabilizer)
O=C1CC(N2CCN(c3ccc(F)cc3)CC2)C(=O)N1Cc1cccs1 (centres undefined)	none
Clc1cccc(Cl)c1C[n+]1cccc2ccccc21	none (no result: Wee1 stabilizer)
O=C(/C=C/Nc1ccc(Br)cc1F)c1ccccc1	none
CCc1ccccc1-c1cc(C(C)=O)c2n(c1=O)CCC2	none (no result: DAX1 inh-1, Wee1 stabilizer)
CCOC(=O)N1CCC(NC(=O)Cn2ncc3ccccc32)CC1	none
O=C(CN1CCN(S(=O)(=O)c2ccc(Br)s2)CC1)NCC1CCCCC1	none (no result: Wee1 stabilizer)
CCc1ccc(OCC(=O)NNC(=O)C2CCC2)cc1	none (no result: Wee1 stabilizer)
Cc1ccc(C)c(N(CC(=O)NC2CCCC2)C(=O)CCCC(=O)Nc2ccccn2)c1	Wee1 stabilizer 8.9
O=C(Nc1ccc(F)cc1)C(c1ccccc1)N1CCN(C(=O)c2ccco2)CC1 (centres undefined)	DAX1 inh-1 4.7
O=C(Nc1nc(-c2ccncc2)cs1)c1ccco1	none
COc1ccc(-c2c(C(=O)c3ccccc3)[nH]c(N)c2C(=O)NCCc2c[nH]c3ccccc23)cc1	hgDAF12 agonist 12 (no result: DAX1 inh-1, Wee1 stabilizer)
C/C(=N/NC(=O)c1cc2ccccc2cc1O)C1C(=O)c2ccccc2C1=O	none
C[C@@H]1COc2cc(Br)ccc2S(=O)(=O)N1Cc1cn(CC2CCCCC2)nn1	none (no result: DAX1 inh-1, Wee1 stabilizer)
Cc1cccc(-n2ccc(=O)c(C(=O)Nc3ccc(S(=O)(=O)N4CCOCC4)cc3)n2)c1	none (no result: Wee1 stabilizer)
O=C(O)CCC(=O)Nc1nc2nccc(-c3ccccc3)n2n1	DAX1 inh-1 4.8
COc1cc(/C=C(\CCC(=O)O)c2nc3ccccc3s2)ccc1OCC(=O)Nc1c(Cl)cccc1Cl	none (no result: Wee1 stabilizer)
CC(C)n1nnnc1C1(C)CCCCC(=O)N1Cc1cccc(C(F)(F)F)c1 (centres undefined)	none (no result: DAX1 inh-1, Wee1 stabilizer)
COc1ccc(CN2C[C@]3(C=C4CCCCC4n4c(=O)n(-c5ccccc5)c(=O)n43)N(C(=O)OCc3ccccc3)C2=NC(=O)c2ccccc2)c(OC)c1 (some centres undefined)	none (no result: DAX1 inh-1, Wee1 stabilizer)
O=C(O)CC(NC(=O)Cc1ccc([N+](=O)[O-])cc1)c1ccc2c(c1)OCO2 (centres undefined)	DAX1 inh-1 4.4
Cc1cc(C(=O)N/N=C/c2ccc3c(c2)OCO3)c(C)o1	hgDAF12 agonist 11
Cc1cc(NC(=O)C2CC2)n(-c2nc3ccccc3s2)n1	hcDAF-12 act 5.6
COC(=O)/C=c1/sc2n(c1=O)CCN=2	Wee1 stabilizer 9.2
CCCCCCOc1ccc(/C(N)=N/O)cc1	hgDAF12 agonist 11
C/C(C=NNC(=O)CSc1nc2ccccc2n1Cc1ccccc1Cl)=C\c1ccccc1	none (no result: DAX1 inh-1, Wee1 stabilizer)
O=[N+]([O-])c1cccc(-c2noc(-c3ccco3)n2)c1	hgDAF12 agonist 12, Wee1 stabilizer 8.9
CC(=O)NC1(c2ccccc2)CCN(c2cc(C)nc(-c3ccccc3)n2)CC1	ssDAF-12 act 7.3
COc1ccc(Nc2c(-c3cccc(OC)c3)nc3nc(C)cc(C)n23)cc1	none (no result: DAX1 inh-1, Wee1 stabilizer)
O=Cc1c(C(=O)O)n(CC(=O)O)c2ccccc12	hcDAF-12 act 5.8
CC(C)Oc1cccc(-c2cc(C(=O)N3CCN(c4ncccn4)CC3)c3ccccc3n2)c1	Wee1 stabilizer 9.3
Cc1cc(Cl)ccc1OCCCC(=O)NNC(=O)c1ccncc1	none (no result: Wee1 stabilizer)
O=C(NCc1ccc(F)cc1F)[C@@H]1CCCN1C(=O)[C@@H]1CCCN1C(=O)c1cccc2ccccc12	none (no result: DAX1 inh-1, Wee1 stabilizer)
CNc1ccccc1/C(O)=C(\C#N)C(=O)NCc1cccs1	none (no result: DAX1 inh-1, Wee1 stabilizer)
Cc1nc2c(ncn2-c2ccccc2)c(=O)n1NC(=O)CN1CCCCC1	DAX1 inh-1 4.5
Cc1cc(C)cc(OCCCN2CCC(C(O)(c3ccccc3)c3ccccc3)CC2)c1	none (no result: DAX1 inh-1, Wee1 stabilizer)
C=CCN1C(=O)[C@@H](CC(=O)NCCc2ccccc2OC)[C@]2(C(=O)OC)CCCCC=C12	none (no result: DAX1 inh-1, Wee1 stabilizer)
CCOc1ccc(CCNC(=O)CN2C(=O)CCSc3ccccc32)cc1	none (no result: Wee1 stabilizer)
CCOc1cc(NC(=S)NCCCN2CCOCC2)c(OCC)cc1NC(=O)c1ccccc1	none
Cn1c(=O)cc(SCC(=O)N2CCN(C3CCCCC3)CC2)c2ccccc21	DAX1 inh-1 7.3 (no result: Wee1 stabilizer)
O=C(NCc1ccccc1)C1CCN(S(=O)(=O)N2CCCCCC2)CC1	Wee1 stabilizer 9.5
CCCN1C(=S)c2ccccc2C1c1ccccc1 (centres undefined)	DAX1 inh-1 4.7, ssDAF-12 act 1.3 (no result: Wee1 stabilizer)
COCCNC(=O)C1(C)CCCN(Cc2cccc(OC(=O)c3ccccc3)c2)C1 (centres undefined)	none (no result: DAX1 inh-1, Wee1 stabilizer)
C#CCN(C(=O)c1cc(COc2ccc(C)c(C)c2)on1)C1CCCCC1	none (no result: Wee1 stabilizer)
COc1c2ccoc2nc2c(OC)c(OC[C@@H](O)C(C)(C)O)ccc12	none (no result: Wee1 stabilizer)
Cc1ccc(NC(=O)COC(=O)c2ccc3ncsc3c2)c(C)c1	none (no result: Wee1 stabilizer)
O=C(C[n+]1ccc(C(=O)NCc2ccccc2)cc1)c1ccc(OC(F)F)cc1	none
O=C(CCc1ccccc1)Nc1ccccc1[N+](=O)[O-]	none
Cc1ccc2c(c1)NC(=O)C(CC(=O)NCCCN1CCCCC1)O2 (centres undefined)	DAX1 inh-1 4.5
Cc1cccc(NC(=O)NCc2ccc3c(c2)OCO3)c1	DAX1 inh-2 4.4 (no result: Wee1 stabilizer)
CCc1cccc(Nc2cc(C)nc3nc(C)nn23)c1	DAX1 inh-1 4.3
Cn1ccnc1C1CCCCN1Cc1nc(-c2ccc(Cl)cc2)no1 (centres undefined)	hgDAF12 agonist 12
O=C(O)Cc1nn(Cc2ccc(Cl)cc2)c(=O)c2ccccc12	DAX1 inh-1 9.0
c1ccc(-n2ncc3c(NCC4CCCO4)ncnc32)cc1 (centres undefined)	none
Nc1nc(CSC(=S)N2CCOCC2)nc(Nc2ccccc2)n1	hcDAF-12 act 6.1, DAX1 inh-1 5.0
CCn1nnc(NC(=O)c2ccccc2Br)n1	ssDAF-12 act 1.0
Cc1occc1C(=O)NNC(=S)Nc1ccccc1C(F)(F)F	hgDAF12 agonist 13
CC(CC(=O)c1ccccc1)=NCCCN=C(C)CC(=O)c1ccccc1	none (no result: Wee1 stabilizer)
